According to PubChem BioAssay (EPA / NIEHS):
More than one record can exist for a structure, and the calls need not agree. Activity calls are given as the source filed them. Rule for the calls: active = hit-call score of the fitted dose curve at least 0.9, where 1 is the maximum; inactive = score below 0.9.

molecular target: Myc proto-oncogene protein (Homo sapiens) (UniProt P01106); assay: ATG_Myc_CIS: Attagene CIS-FACTORIAL HepG2 Assay for human Myelocytomatosis (Myc) Proto-Oncogene Transcription Factor (AID 2282990); settings: HepG2, Attagene cis-reporter transcription factor activity; actives raise or lower the signal
Sequence (P01106 whole entry, looked up): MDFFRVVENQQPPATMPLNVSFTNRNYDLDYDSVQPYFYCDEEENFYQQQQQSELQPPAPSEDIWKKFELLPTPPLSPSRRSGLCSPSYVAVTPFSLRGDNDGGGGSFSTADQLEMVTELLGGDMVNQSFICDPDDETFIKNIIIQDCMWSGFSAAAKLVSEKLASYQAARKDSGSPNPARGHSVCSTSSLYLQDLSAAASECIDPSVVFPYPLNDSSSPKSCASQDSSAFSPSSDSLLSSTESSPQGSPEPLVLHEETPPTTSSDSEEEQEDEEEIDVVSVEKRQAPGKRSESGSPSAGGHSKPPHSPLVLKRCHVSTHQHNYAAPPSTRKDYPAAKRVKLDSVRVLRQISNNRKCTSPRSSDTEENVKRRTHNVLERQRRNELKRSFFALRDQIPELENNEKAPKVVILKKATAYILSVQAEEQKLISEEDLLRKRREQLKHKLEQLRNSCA
Method: ATG_CIS is a cell-based, multiplexed-readout assay that uses HepG2, a human liver cell line, with measurements taken at 24 hours after chemical dosing in a 24-well plate.ATG_Myc_CIS is one of 52 assay component(s) measured or calculated from the ATG_CIS assay. It is designed to make measurements of mRNA induction, a form of inducible reporter, as detected with fluorescence intensity signals by Reverse transcription polymerase chain reaction (RT-PCR) and Capillary electrophoresis technology.Data from the assay component ATG_Myc_CIS was analyzed into 1 assay endpoint. This assay endpoint, ATG_Myc_CIS, was analyzed with bidirectional fitting relative to DMSO as the negative control and baseline of activity. Using a type of inducible reporter, measures of mRNA for gain or loss-of-signal activity can be used to understand the reporter gene at the transcription factor-level as they relate to the gene MYC. Furthermore, this assay endpoint can be referred to as a primary readout, because this assay has produced multiple assay endpoints where this one serves a reporter gene function. To generalize the intended target to other relatable targets, this assay endpoint is annotated to the dna binding intended target family, where the subfamily is basic helix-loop-helix leucine zipper.
Human liver HepG2 cells are transiently transfected with multiple reporter transcription units (MRTUs) in 6-well plates using FuGene 6 reagent (Roche; 3 ml FuGene/1 mg DNA). The MRTU constructs are regulated by a cis-regulating element (promoter). […] A major difference between the CIS and TRANS system is that in CIS activities of endogenous TFs are measured, whereas the TRANS assay evaluates changes in activities of exogenous, chimeric NR-Gal4 proteins. […] At the end of 24 hour incubation, total RNA was isolated using TriZol reagent (Invitrogen). The isolated RNA is then reverse-transcribed using oligo(dT) primer and Mo-MLV reverse transcriptase (Invitrogen) with DNAse I (Ambion) treatment for 30 min. The one-tenth of the produced cDNA was amplified by PCR using Taq DNA polymerase (Invitrogen) and two reporter sequence-specific primers. The PCR products were fluorescently labeled by primer extension with 6-arboxyfluorescein (6-FAM) 5'-labeled reporter sequence-specific primer (2 min at 95 C, 20 s at 68 C and 10 min at 72 C) and these products were digested with 5U of HpaI (New England Biolabs) for 2h at 37 C. The fragments were purified using Qiaquick PCR columns (Qiagen), analyzed on an ABI 3130xL genetic analyzer (Applied Biosystems) with peak positions identified by using a set of X-rhodamine (ROX)-labeled MapMarker1000 molecular weight standards (BioVentures). The raw capillary electrophoresis data was processed using Attagraph software (Attagene).

| Structure (SMILES) | AC50 | outcome |
| --- | --- | --- |
| ClC1=C(Cl)C2(Cl)C3C(Cl)C=CC3C1(Cl)C2(Cl)Cl (stereo not given) | 100 µM (active) | – |
| O=[N+]([O-])C(Br)(CO)CO | 74.6 µM (active) | – |
| CCCSC(=O)N(CCC)CCC | – | inactive |
| c1ccc(C2CO2)cc1 (stereo not given) | – | inactive |
| CC(C)(C)OOC(C)(C)CCC(C)(C)OOC(C)(C)C | – | inactive |
| CCCCC(CC)COC(=O)c1ccc(C(=O)OCC(CC)CCCC)c(C(=O)OCC(CC)CCCC)c1 (stereo not given) | – | inactive |
| Clc1ccc(C(c2ccc(Cl)cc2)C(Cl)(Cl)Cl)cc1 | – | inactive |
| CCCCCCCCn1sccc1=O | 17.5 µM (active) | – |
| O=[N+]([O-])c1ccc(Oc2ccc(Cl)cc2Cl)cc1 | – | inactive |
| O=Cc1ccco1 | – | inactive |
| [As]#[In] | – | inactive |
| Nc1ccc(Oc2ccc(N)cc2)cc1 | – | inactive |
| Clc1ccccc1Cl | – | inactive |
| Nc1ccc([N+](=O)[O-])cc1 | – | inactive |
| Cc1ccc([N+](=O)[O-])cc1 | – | inactive |
| Cc1ccc(N)cc1 | – | inactive |
| O=C(Nc1ccccc1)c1ccccc1I | – | inactive |
| O=C(Oc1ccc(Br)cc1)N1CCN2CCC1CC2 | – | inactive |
| CC(C)COC(=O)c1ccccc1C(=O)OCC(C)C | – | inactive |
| O=C(O)C1C2CCC(O2)C1C(=O)O (stereo not given) | – | inactive |

| Structure (SMILES) | AC50 | outcome |
| --- | --- | --- |
| COC(=O)Nc1nc2ccccc2[nH]1 | – | inactive |
| C1=Cc2cccc3cccc1c23 | – | inactive |
| Nc1ccc(N=Nc2ccccc2)cc1 | – | inactive |
| CCOC(=O)[C@]1(c2ccccc2)Oc2ccccc2[C@@H]1N | 24.5 µM (active) | – |
| Cc1ccc(N)c(N)c1 | – | inactive |
| CCC12COCN1COC2 | – | inactive |
| CN(C)C(=O)Nc1ccc(Cl)cc1 | – | inactive |
| O=C(N[C@H](c1ccccc1)[C@@H]1CN2CCC1CC2)c1c(Cl)ccc(C(F)(F)F)c1Cl | – | inactive |
| c1ccc(NNc2ccccc2)cc1 | – | inactive |
| Brc1ccc(Oc2ccccc2)cc1 | – | inactive |
| CC(C)N(Cc1ccccc1)C(=O)C(C)(C)C | – | inactive |
| O=C1CCCO1 | – | inactive |
| C[N+](C)(C)CC1CO1 (stereo not given) | – | inactive |
| CC(O)CCO (stereo not given) | – | inactive |
| CN(C)[C@@H]1C(=O)C(C(N)=O)=C(O)[C@@]2(O)C(=O)C3=C(O)c4c(O)cccc4[C@@](C)(O)[C@H]3C[C@@H]12 | – | inactive |
| Cc1cccc(N)c1N | – | inactive |
| Clc1ccc(Cl)c(Cl)c1 | – | inactive |
| CCCCCCCCOC(=O)c1ccc(C(=O)OCCCCCCCC)c(C(=O)OCCCCCCCC)c1 | – | inactive |
| CCNS(=O)(=O)C(F)(F)C(F)(F)C(F)(F)C(F)(F)C(F)(F)C(F)(F)C(F)(F)C(F)(F)F | 96.5 µM (active) | inactive |
